Assay results: PubChem BioAssay AID1159580 (chemical genetic matrix, 2015)
In all, about 5,500 compounds went through this assay and about 2,000 (36%) were called active. Another 18% or so got no clear call; they are omitted. Cut-off read from the data, not from the text of the source: active = normalized growth mostly below about 0.91 (no sharp cut-off); inconclusive = no clear call, values can overlap the other calls; inactive = mostly above about 0.92. The list shows a part of the results.

Assay: chemical genetic growth profiling, strain panel (AID 1159580);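 note: tested at 20 µM; growth read once vehicle control cultures reached saturation at 30 °C; 1 = growth at the plate median or of vehicle wells; lower values mean less growth of the strain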
Conditions: S. cerevisiae deletion strains, growth OD

Measured: normalized growth

Cc1nc2c(OCc3ccccc3)cccn2c1CC#N
inactive: locus YAL040C, strain CLN3, hits give low values 0.99 | locus YCL061C, strain MRC1 (second series), hits give low values 0.996 | locus YDR363W, strain ESC2, hits give low values 0.987 | locus YER002W, strain NOP16, hits give low values 0.991 | locus YGR078C, strain PAC10, hits give low values 0.996 | locus YMR263W, strain SAP30, hits give low values 1 | locus YMR307W, strain GAS1, hits give low values 0.974 | locus YNL153C, strain GIM3, hits give low values 0.994 | locus YNL175C, strain NOP13, hits give low values 0.991 | locus YNL197C, strain WHI3, hits give low values 1 | locus YNL224C, strain SQS1, hits give low values 0.995 | locus YNL322C, strain KRE1, hits give low values 1.01 | locus YOR083W, strain WHI5 (second series), hits give low values 0.97 | locus YPL241C, strain CIN2, hits give low values 1
